Consider 30 compounds from the supplement of paper PMC9254222.

In all, about 1,100 compounds were measured (“Wnt reporter firefly/Renilla luciferase ratio relative to plate median”: median about 1.1, highest 2% from about 1.6 on). The sample holds the highest values, similar compounds and a random draw of the others, so the mix is not that of the screen.

This test has as its system HEK293T (UBE3A T485A transfected, BAR Wnt reporter). In words: Wnt reporter firefly/Renilla luciferase ratio relative to plate median (fold (linear ratio)); higher = more Wnt/beta-catenin reporter activation. The following applies: 24 h. In short, it runs like this:
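Chemicals were robotically dosed at 0.01–100 uM for 24 h onto HEK293T cells, starting four hours after transfection with a BAR firefly luciferase Wnt reporter, TK-Renilla and an expression plasmid. The cells had been plated at 4500 cells/well in DMEM with 10% FBS at 37°C and 5% CO2. Following a Dual-Glo luciferase readout, the firefly/Renilla ratio served as the Wnt activity measure and raw Renilla as the cell health measure, both median-centred on each plate. Each value is the mean of four biological replicates.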

Turning to `Cl.Clc1cc(Cl)c2c(c1)N=C1CCCCCN1C2`, the “Wnt reporter firefly/Renilla luciferase ratio” value was 0.996 (concentration: 0.1 uM), 1.26 (concentration: 1 uM), 1.13 (concentration: 10 uM) and 0.303 (concentration: 100 uM).

As for `CCSC(=O)N(CC(C)C)CC(C)C` [Butylate], the “Wnt reporter firefly/Renilla luciferase ratio” value (concentration: 0.01 uM) worked out at 1.05; the “Wnt reporter firefly/Renilla luciferase ratio” value (concentration: 0.1 uM) turned out to be 1.31; the “Wnt reporter firefly/Renilla luciferase ratio” value (concentration: 1 uM) turned out to be 1.21; the “Wnt reporter firefly/Renilla luciferase ratio” value (concentration: 10 uM) came out at 1.71; the “Wnt reporter firefly/Renilla luciferase ratio” value (concentration: 100 uM) amounted to 0.486.

For `NS(=O)(=O)c1cc2c(cc1Cl)NCNS2(=O)=O` [Hydrochlorothiazide], the “Wnt reporter firefly/Renilla luciferase ratio” value (concentration: 0.1 uM) turned out to be 1.41, the “Wnt reporter firefly/Renilla luciferase ratio” value (concentration: 1 uM) worked out at 1.17, the “Wnt reporter firefly/Renilla luciferase ratio” value (concentration: 10 uM) amounted to 1.12 and the “Wnt reporter firefly/Renilla luciferase ratio” value (concentration: 100 uM) came out at 1.32.

`CCOC(=O)C(C)Oc1ccc(Oc2cnc3cc(Cl)ccc3n2)cc1` (configuration not stated) [Quizalofop-ethyl]: the “Wnt reporter firefly/Renilla luciferase ratio” value (concentration: 0.01 uM) was 0.779; the “Wnt reporter firefly/Renilla luciferase ratio” value (concentration: 0.1 uM) came to 1.1; the “Wnt reporter firefly/Renilla luciferase ratio” value (concentration: 1 uM) is 1.03; the “Wnt reporter firefly/Renilla luciferase ratio” value (concentration: 10 uM) is 1.09; the “Wnt reporter firefly/Renilla luciferase ratio” value (concentration: 100 uM) turned out to be 0.981.

On to `Nc1nc2nc[nH]c2c(=S)[nH]1` [6-Thioguanine], for which the “Wnt reporter firefly/Renilla luciferase ratio” value (concentration: 0.1 uM) came to 1.31 and the “Wnt reporter firefly/Renilla luciferase ratio” value (concentration: 1 uM) was found to be 1.03.

As for `CC(C)CCCCCCOC(=O)c1ccc(C(=O)OCCCCCCC(C)C)c(C(=O)OCCCCCCC(C)C)c1` [Triisononyl trimellitate], the “Wnt reporter firefly/Renilla luciferase ratio” value is, setting by setting: (concentration: 0.1 uM) 1.08; (concentration: 1 uM) 0.919; (concentration: 10 uM) 1.18; (concentration: 100 uM) 1.34.

`CCCOC(=O)c1ccc(O)cc1` [Propylparaben]: the “Wnt reporter firefly/Renilla luciferase ratio” value is, setting by setting: (concentration: 0.1 uM) 1.46; (concentration: 1 uM) 1.02; (concentration: 10 uM) 0.949; (concentration: 100 uM) 0.169.

For `CC(C)c1cccc(C(C)C)c1N1C(=O)c2ccc(O)cc2C1=O`, the “Wnt reporter firefly/Renilla luciferase ratio” value by setting is: (concentration: 0.1 uM) 1.19; (concentration: 1 uM) 1.17; (concentration: 10 uM) 0.259.

As to `CN1C(=O)N(c2ccccc2Br)Cc2cnc(Nc3ccc4c(c3)OCC(CO)O4)nc21` (configuration not stated), the “Wnt reporter firefly/Renilla luciferase ratio” value by setting is: (concentration: 0.1 uM) 0.694; (concentration: 1 uM) 0.73; (concentration: 10 uM) 1.19.

As for `CS(=O)(=O)O.Cc1cc(CCN2CCN(c3nsc4ccccc34)CC2)cc2c1NC(=O)CC2(C)C`, the “Wnt reporter firefly/Renilla luciferase ratio” value (concentration: 0.1 uM) came out at 0.776, the “Wnt reporter firefly/Renilla luciferase ratio” value (concentration: 1 uM) was 0.735 and the “Wnt reporter firefly/Renilla luciferase ratio” value (concentration: 10 uM) is 0.407.

For `Cc1cn([C@H]2C[C@H](N=[N+]=[N-])[C@@H](CO)O2)c(=O)[nH]c1=O` [3'-Azido-3'-deoxythymidine], the “Wnt reporter firefly/Renilla luciferase ratio” value is 1.15 (concentration: 0.1 uM), 1.04 (concentration: 1 uM), 1.15 (concentration: 10 uM) and 1.07 (concentration: 100 uM).

`Nc1nc(=O)c2nc(CNc3ccc(C(=O)N[C@@H](CCC(=O)O)C(=O)O)cc3)cnc2[nH]1` [Folic acid]: the “Wnt reporter firefly/Renilla luciferase ratio” value is, setting by setting: (concentration: 0.1 uM) 1.38; (concentration: 1 uM) 1.01; (concentration: 10 uM) 0.97; (concentration: 100 uM) 1.26.

Turning to `O=N[O-].[Na+]` [Sodium nitrite], the “Wnt reporter firefly/Renilla luciferase ratio” value worked out at 1.13 (concentration: 0.1 uM), 0.943 (concentration: 1 uM), 1.4 (concentration: 10 uM) and 1.29 (concentration: 100 uM).

Turning to `CCNc1cccc(C)c1` [N-Ethyl-3-methylaniline], the “Wnt reporter firefly/Renilla luciferase ratio” value came to 0.98 (concentration: 0.1 uM), 1.05 (concentration: 1 uM), 1.05 (concentration: 10 uM) and 1.54 (concentration: 100 uM).

Regarding `OCCO` [Ethylene glycol], the “Wnt reporter firefly/Renilla luciferase ratio” value runs as follows: (concentration: 0.1 uM) 1.37; (concentration: 1 uM) 1.07; (concentration: 10 uM) 1.12; (concentration: 100 uM) 1.27.

Take `Cc1cn([C@H]2C=C[C@@H](CO)O2)c(=O)[nH]c1=O` [Stavudine]: the “Wnt reporter firefly/Renilla luciferase ratio” value (concentration: 0.1 uM) is 1.03, the “Wnt reporter firefly/Renilla luciferase ratio” value (concentration: 1 uM) was 1.04, the “Wnt reporter firefly/Renilla luciferase ratio” value (concentration: 10 uM) was determined as 0.931 and the “Wnt reporter firefly/Renilla luciferase ratio” value (concentration: 100 uM) was 1.62.

`CCOC(=O)COc1ccc2c(c1)CC(NCC(O)c1cccc(Cl)c1)CC2.Cl` (configuration not stated): the “Wnt reporter firefly/Renilla luciferase ratio” value is 1.06 (concentration: 0.1 uM), 1.18 (concentration: 1 uM), 1.15 (concentration: 10 uM) and 1.19 (concentration: 100 uM).

For the compound `C=C(C)C(=O)OCCC(F)(F)C(F)(F)C(F)(F)C(F)(F)C(F)(F)C(F)(F)F` [Tridecafluorohexylethyl methacrylate], the “Wnt reporter firefly/Renilla luciferase ratio” value reads like this: (concentration: 0.1 uM) 1.03; (concentration: 1 uM) 1.12; (concentration: 10 uM) 1.06; (concentration: 100 uM) 1.16.

On to `CC(C)=CCC/C(C)=C/CO` [Geraniol], for which the “Wnt reporter firefly/Renilla luciferase ratio” value came out at 1.1 (concentration: 0.1 uM), 1.26 (concentration: 1 uM), 1.15 (concentration: 10 uM) and 1.75 (concentration: 100 uM).

On to `C#C[C@]1(O)CC[C@H]2[C@@H]3CCc4cc(O)ccc4[C@H]3CC[C@@]21C` [17alpha-Ethinylestradiol], for which the “Wnt reporter firefly/Renilla luciferase ratio” value runs as follows: (concentration: 0.1 uM) 1.06; (concentration: 1 uM) 0.888; (concentration: 10 uM) 1.12; (concentration: 100 uM) 0.42.

On to `OCC1OC(n2cnc3c(NC4CCCC4)ncnc32)C(O)C1O` (configuration not stated) [N6-Cyclopentyl adenosine], for which the “Wnt reporter firefly/Renilla luciferase ratio” value runs as follows: (concentration: 0.01 uM) 1.31; (concentration: 0.1 uM) 1.15; (concentration: 1 uM) 1.06; (concentration: 10 uM) 1.05; (concentration: 100 uM) 1.18.

As to `CCOCCOCCO` [2-(2-Ethoxyethoxy)ethanol], the “Wnt reporter firefly/Renilla luciferase ratio” value (concentration: 0.1 uM) came out at 0.833, the “Wnt reporter firefly/Renilla luciferase ratio” value (concentration: 1 uM) came to 1.24, the “Wnt reporter firefly/Renilla luciferase ratio” value (concentration: 10 uM) came out at 0.948 and the “Wnt reporter firefly/Renilla luciferase ratio” value (concentration: 100 uM) is 1.26.

As for `O=C(O)C1(C(=O)Nc2ccc(Cl)cc2Cl)CC1` [Cyclanilide], the “Wnt reporter firefly/Renilla luciferase ratio” value runs as follows: (concentration: 0.01 uM) 1.46; (concentration: 0.1 uM) 1.6; (concentration: 1 uM) 1.16; (concentration: 10 uM) 1.53; (concentration: 100 uM) 0.874.

Take `CCCC(CCC)C(=O)O` [Valproic acid]: the “Wnt reporter firefly/Renilla luciferase ratio” value by setting is: (concentration: 0.01 uM) 1.2; (concentration: 0.1 uM) 0.995; (concentration: 1 uM) 1.01; (concentration: 10 uM) 1.14; (concentration: 100 uM) 1.69.

For the compound `CC(C(C)N1CC(=O)NC(=O)C1)N1CC(=O)NC(=O)C1` (configuration not stated), the “Wnt reporter firefly/Renilla luciferase ratio” value is, setting by setting: (concentration: 0.01 uM) 1.31; (concentration: 0.1 uM) 1.88; (concentration: 1 uM) 1.23; (concentration: 10 uM) 1.33; (concentration: 100 uM) 1.53.

As for `CCC(C)N(C)C(=O)c1cc2ccccc2c(-c2ccccc2Cl)n1` (configuration not stated), the “Wnt reporter firefly/Renilla luciferase ratio” value by setting is: (concentration: 0.1 uM) 0.925; (concentration: 1 uM) 1.31; (concentration: 10 uM) 1.03; (concentration: 100 uM) 0.292.

Take `Cc1[nH]nc2c1N=C(c1ccccc1Cl)c1cc([N+](=O)[O-])ccc1N2`: the “Wnt reporter firefly/Renilla luciferase ratio” value came out at 1.21 (concentration: 0.1 uM), 1.72 (concentration: 1 uM), 104 (concentration: 10 uM) and 89.3 (concentration: 100 uM).

`CC[C@H](C)[C@@H](C(=O)O)n1sc2ccccc2c1=O`: the “Wnt reporter firefly/Renilla luciferase ratio” value stood at 0.996 (concentration: 0.1 uM), 0.949 (concentration: 1 uM), 0.684 (concentration: 10 uM) and 0.568 (concentration: 100 uM).

Take `CCCN(CCC)c1c([N+](=O)[O-])cc(C(F)(F)F)c(N)c1[N+](=O)[O-]` [Prodiamine]: the “Wnt reporter firefly/Renilla luciferase ratio” value (concentration: 0.01 uM) was 1.16; the “Wnt reporter firefly/Renilla luciferase ratio” value (concentration: 0.1 uM) is 1.47; the “Wnt reporter firefly/Renilla luciferase ratio” value (concentration: 1 uM) turned out to be 1.2; the “Wnt reporter firefly/Renilla luciferase ratio” value (concentration: 10 uM) came out at 1.2; the “Wnt reporter firefly/Renilla luciferase ratio” value (concentration: 100 uM) stood at 1.29.

In the case of `OCC(O)CO` [Glycerol], the “Wnt reporter firefly/Renilla luciferase ratio” value (concentration: 0.1 uM) came out at 1.1, the “Wnt reporter firefly/Renilla luciferase ratio” value (concentration: 1 uM) turned out to be 0.905, the “Wnt reporter firefly/Renilla luciferase ratio” value (concentration: 10 uM) came to 1.05 and the “Wnt reporter firefly/Renilla luciferase ratio” value (concentration: 100 uM) stood at 1.04.
